# Reference: PubChem BioAssay (Tox21)
# Inconclusive results are not listed. Where a call stands in place of a potency, no number is given. Values without a mark were called inactive. The source made the active and inactive calls. Unless noted, calls come from the whole dose curve; as a rule, active = well fitted curve in the direction sought with a large enough effect in the repeat runs; inconclusive = weak or mixed curves; inactive = no such curve, though single readings can be large; an effect the other way counts as inactive or inconclusive.
# Key:
# [1] = qHTS assay to identify small molecule antagonists of the vitamin D receptor (VDR) signaling pathway - cell viability counter screen (AID 743225); note: nearly all actives have a fitted effect of over 50% in size
# How it was run: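 Cytotoxicity toward the VDR-bla HEK 293T line was scored by ATP-based CellTiter-Glo luminescence, read in the wells already used for the beta-lactamase readout after 16 h compound treatment under 3 nM 1-alpha,25-dihydroxyvitamin D3 stimulation.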
# [2] = qHTS assay to identify small molecule agonists of the NFkB signaling pathway (AID 1159509; active = well fitted curve in the direction sought with a large enough effect in the signal ratio in the repeat runs, not every such curve was filed as active; the % refers to the signal ratio; note: series mostly up to about 61 µM)
# How it was run: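 Agonist activity was read as beta-lactamase-driven FRET change (460 and 530 nm emission, 405 nm excitation) following 1.5 hr substrate loading at room temperature. Beforehand, ME-180 NFkB-bla reporter cells were treated with compounds for 5 hr at 37 C.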
# [3] = qHTS assay to identify small molecule agonists of the NFkB signaling pathway - cell viability counter screen (AID 1159515; calls by dose curve; note: series mostly up to about 61 µM; nearly all actives have a fitted effect of over 55% in size)
# How it was run: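 ME-180 NFkB-bla cells, 2,000/well; overnight attach; compound 5 hr, 37 C/5% CO2; LiveBLAzer substrate 1.5 hr RT; then CellTiter-Glo in same wells, 30 min RT, luminescence read.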
# [4] = qHTS assay to identify small molecule agonists of the endoplasmic reticulum stress response signaling pathway - cell viability counter screen (AID 1159517; calls by dose curve;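 note: HeLa cells carrying an ER stress response element beta-lactamase reporter; series mostly up to about 61 µM; nearly all actives have a fitted effect of over 50% in size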)
# How it was run: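 ESRE-bla HeLa cells (1,500/well) were plated overnight at 37 C and exposed to compounds for 5 hr. After the 2 hr beta-lactamase substrate read, CellTiter-Glo went into the same wells, and luminescence was read after 30 min at room temperature.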
# [5] = qHTS assay to identify small molecule antagonists of the retinoid-related orphan receptor gamma (ROR-gamma) signaling pathway - cell viability counter screen (AID 1159520); note: nearly all actives have a fitted effect of over 50% in size; note: potency is the fitted concentration of half-maximal effect
# How it was run: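 Cytotoxicity was read from cellular ATP (CellTiter-Glo luminescence) after 16 hr at 37 C with 1 uM doxycycline induction. The inducer was added 2 hr after compound transfer to Tet-on ROR gamma CHO cells.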
# [6] = molecular target: Nuclear receptor ROR-gamma (Homo sapiens) (UniProt P51449); test: qHTS assay to identify small molecule antagonists of the retinoid-related orphan receptor gamma (ROR-gamma) signaling pathway (AID 1159521;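 note: CHO cells with doxycycline inducible ROR-gamma driving an RORE luciferase reporter; top concentration of the series differs between compounds; nearly all actives have a fitted effect of over 50% in size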)
# How it was run: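 Readout: ONE-Glo luciferase luminescence, 30 min at room temperature. System: Tet-on RORγ CHO, RORE-LUC. Sequence: compound 2 h, doxycycline 1 uM final, 16 h at 37 C.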
# [7] = qHTS assay to identify small molecule agonists of the AP-1 signaling pathway - cell viability counter screen (AID 1159525; calls by dose curve; note: nearly all actives have a fitted effect of over 55% in size)
# How it was run: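 Intracellular ATP by Cell Titer Glo luminescence (30 min, RT) in the same ME-180 AP-1-bla wells after the 5 h compound exposure at 37 °C. Normalised to tetra n-octyl ammonium bromide and DMSO controls.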
# [8] = qHTS assay to identify small molecule antagonists of the retinoid acid receptor (RAR) signaling pathway - cell viability counter screen (AID 1159551); note: nearly all actives have a fitted effect of over 35% in size
# How it was run: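 C3RL4 RARE-luciferase line; cpds + retinol 1 uM final, 6 h, 37 C/5% CO2; CellTiter-Glo ATP luminescence, 30 min RT.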
# [9] = qHTS assay to identify small molecule antagonists of the retinoic acid receptor (RAR) signaling pathway (AID 1159552; note: nearly all actives have a fitted effect of over 50% in size)
# How it was run: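 Overnight-plated C3RL4 reporter cells get compound, then retinol to 1 uM final; plates sit 6 hr at 37 C, 5% CO2. A luciferase reagent is added and light output recorded after 30 min at room temperature.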
# [10] = qHTS assay to identify small molecule agonists of the retinoic acid receptor (RAR) signaling pathway (AID 1159553)
# How it was run: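 RARE-luc C3RL4 cells; overnight attachment 37 C/5% CO2; compound (DMSO) 6 hr; luciferase reagent, 30 min RT; luminescence read-out.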
# [11] = qHTS assay to identify small molecule agonists of the AP-1 signaling pathway (AID 1159526; calls by dose curve)
# [12] = molecular target: Retinoic acid receptor RXR-alpha (Homo sapiens) (UniProt P19793); test: qHTS assay to identify small molecule agonists of the RXR signaling pathway (AID 1159527; calls by dose curve; note: nearly all actives have a fitted effect of over 35% in size; note: potency is the fitted concentration of half-maximal effect)
# How it was run: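 Reporter activation is measured as beta-lactamase activity via FRET substrate cleavage (emission 460/530 nm) in HEK 293T cells expressing an RXR-alpha-driven bla construct, following 16 hr compound exposure at 37 C.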
# [13] = qHTS assay to identify small molecule agonists of the RXR signaling pathway - cell viability counter screen (AID 1159529); note: nearly all actives have a fitted effect of over 50% in size; note: potency is the fitted concentration of half-maximal effect; for activity change, negative = cytotoxicity: series mostly up to about 77 µM
# How it was run: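 Tox21 10K compounds were tested for cytotoxicity against GeneBLAzer RXR-alpha HEK 293T cells grown in 2% charcoal-stripped FBS. Exposure lasted 16 hr at 37 C, 5% CO2; viability read by CellTiter-Glo luminescence.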
# Retinoic acid receptor RXR-alpha (Homo sapiens), sequence (P19793 whole entry, looked up): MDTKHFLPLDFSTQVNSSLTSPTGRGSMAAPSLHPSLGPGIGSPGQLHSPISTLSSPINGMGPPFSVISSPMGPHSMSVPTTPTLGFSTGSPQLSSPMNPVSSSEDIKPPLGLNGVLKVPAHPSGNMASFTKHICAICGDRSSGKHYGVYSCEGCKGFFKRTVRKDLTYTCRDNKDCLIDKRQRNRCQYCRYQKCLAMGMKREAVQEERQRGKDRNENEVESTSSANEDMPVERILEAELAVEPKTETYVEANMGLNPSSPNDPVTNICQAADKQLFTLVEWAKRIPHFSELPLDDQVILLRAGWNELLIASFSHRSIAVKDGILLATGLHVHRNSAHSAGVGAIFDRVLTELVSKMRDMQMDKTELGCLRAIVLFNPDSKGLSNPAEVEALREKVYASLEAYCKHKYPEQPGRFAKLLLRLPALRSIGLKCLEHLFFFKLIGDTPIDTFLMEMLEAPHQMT
compound,measurement,setting,value
CCCCOc1cc(C(=O)NCCN(CC)CC)c2ccccc2n1,Potency,[1],inactive
same,outcome,[2],inactive
same,outcome,[3],inactive
same,outcome,[4],inactive
same,Potency,[5],inactive
same,Potency,[6],inactive
same,outcome,[7],inactive
same,outcome,[8],inactive
same,Potency,[9],inactive
same,Potency,[10],inactive
CC(=O)Nc1ccc(C)c(Cl)c1,Potency,[1],inactive
same,outcome,[2],inactive
same,outcome,[3],inactive
same,outcome,[4],inactive
same,Potency,[5],inactive
same,outcome,[7],inactive
same,Potency,[11],inactive
same,Potency,[12],inactive
same,Potency,[13],inactive
same,outcome,[8],inactive
same,Potency,[9],inactive
same,Potency,[10],inactive
CCc1cc2cc(OC)c(OC)cc2c(Cc2ccccc2)n1,Potency,[1],inactive
same,outcome,[2],inactive
same,outcome,[3],inactive
same,outcome,[4],inactive
same,Potency,[5],inactive
same,Potency,[6],inactive
same,outcome,[7],inactive
same,Potency,[13],inactive
same,Potency,[10],inactive
C[C@@H]1CN(c2c(F)c(F)c3c(=O)c(C(=O)O)cn(C4CC4)c3c2F)C[C@H](C)N1,Potency,[1],inactive
same,outcome,[2],inactive
same,outcome,[3],inactive
same,outcome,[4],inactive
same,"activity, negative = cytotoxicity",[5],3.95% [at 19 µM]
same,"viability change, negative = cytotoxic",[7],7.6% [at 15.8 µM]
same,activation,[11],-3.66% [at 15.8 µM]
same,activation,[12],6.08% [at 15.8 µM]
same,"activity change, negative = cytotoxicity",[13],10.3% [at 15.8 µM]
same,"activity change, negative = cytotoxicity",[8],3.44% [at 19 µM]
same,"activity, negative = inhibition",[9],16.3% [at 19 µM]
same,Potency,[10],inactive
CCCCCCCCc1ccc(S(=O)(=O)O)cc1,Potency,[1],inactive
same,outcome,[2],inactive
same,outcome,[3],inactive
same,outcome,[4],inactive
same,Potency,[5],inactive
same,Potency,[6],inactive
same,outcome,[7],inactive
same,Potency,[13],24.3 µM (active)
same,outcome,[8],inactive
same,Potency,[10],inactive
CCOC(=O)C(Br)c1ccccc1 (configuration not stated),Potency,[1],inactive
same,outcome,[2],inactive
same,outcome,[3],inactive
same,outcome,[4],inactive
same,Potency,[5],inactive
same,Potency,[6],inactive
same,Potency,[11],inactive
same,Potency,[12],inactive
same,Potency,[13],inactive
same,outcome,[8],inactive
same,Potency,[9],inactive
same,Potency,[10],inactive
CN(CCCN1c2ccccc2CCc2ccccc21)CC(=O)c1ccc(Cl)cc1,Potency,[1],inactive
same,outcome,[2],inactive
same,outcome,[3],inactive
same,outcome,[4],inactive
same,Potency,[5],29.8 µM (active)
same,Potency,[6],inactive
same,outcome,[7],inactive
same,outcome,[8],inactive
same,Potency,[9],inactive
CCOC(=O)COc1ccc2c(c1)CC(NCC(O)c1cccc(Cl)c1)CC2 (configuration not stated),outcome,[2],inactive
same,outcome,[3],inactive
same,outcome,[4],inactive
same,Potency,[5],inactive
same,outcome,[8],inactive
same,Potency,[9],inactive
same,Potency,[10],inactive
Cc1ccc([N+](=O)[O-])cc1Cl,Potency,[1],inactive
same,outcome,[2],inactive
same,outcome,[3],inactive
same,outcome,[4],inactive
same,Potency,[5],inactive
same,outcome,[7],inactive
same,Potency,[11],inactive
same,Potency,[12],inactive
same,Potency,[13],inactive
same,outcome,[8],inactive
same,Potency,[9],inactive
same,Potency,[10],inactive
CCCCCCCCOC(=O)CCCCCCCCC(=O)OCCCCCCCC,Potency,[1],inactive
same,outcome,[2],inactive
same,outcome,[3],inactive
same,outcome,[4],inactive
same,Potency,[5],inactive
same,Potency,[11],inactive
same,Potency,[12],9.77 µM (active)
same,Potency,[13],inactive
same,outcome,[8],inactive
same,Potency,[10],inactive
NC(Cc1ccc(F)cc1)C(=O)O (configuration not stated),"viability change, negative = cytotoxic",[1],2.79% [at 6.95 µM]
same,activation,[2],-1.04% [at 6.95 µM]
same,"activity, negative = cytotoxic",[3],-7.23% [at 6.95 µM]
same,"activity change, negative = cytotoxicity",[4],0.188% [at 6.95 µM]
same,"activity, negative = cytotoxicity",[5],9.21% [at 8.39 µM]
same,"viability change, negative = cytotoxic",[7],-5.13% [at 6.97 µM]
same,activation,[12],12.3% [at 6.98 µM]
same,"activity change, negative = cytotoxicity",[13],2.52% [at 6.97 µM]
same,"activity change, negative = cytotoxicity",[8],2.5% [at 8.39 µM]
